Reference: PubChem BioAssay (NCI)
The panel holds about 83,000 compounds, 20% with a hit somewhere; the sample as a whole holds those more often.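 Growth was measured after 48 h exposure to one concentration of compound in 96-well plates. Values under 10 count as active.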 The source made the active and inactive calls.

The molecules below were run on SK-OV-3 ovarian (assay: NCI-60 one-dose screen, 48 h (100 = growth as untreated, 0 = no growth, -100 = all killed)). Conditions: 10 µM unless noted.
CCOC(=O)C(=O)CC(=O)N1C(=S)NC(=O)C1CC(C)C (centres undefined) was tested, and the growth was 122% (inactive). For COC(=O)C(Cc1ccccc1)Nc1nc(NC(Cc2ccccc2)C(=O)OC)nc(N2CCOCC2)n1 (centres undefined), the growth was 103% (inactive). With COc1c(N2CC3CCCNC3C2)c(F)cc2c(=O)c(C(=O)N/N=C/c3ccc(F)cc3)cn(C3CC3)c12 (centres undefined) the growth was 110% (inactive). CC(=O)C1=C(C)NC(NNC(N)=S)=NC1c1ccccc1 (centres undefined) was tested, and the growth was 104% (inactive). With Cn1cc(-c2nnc(N)nc2-c2c[nH]c3ccc(F)cc23)c2cc(F)ccc21 the growth was 88.4% (inactive). In the case of Oc1[nH]c2ccccc2c1Nn1c(N=N/C=c2/ccc3c(c2)C=NN=3)n[nH]c1=S, the growth is reported as 106% (inactive). For Cc1ccc2c(c1)C13C(=C2Br)CCCN1C(=O)c1ccccc13 (centres undefined), the growth was 96.2% (inactive). With CCO/C=N/C1=C(C#N)C(c2ccc(Cl)cc2)c2sc3c(CC)cccc3c2O1 (centres undefined) the growth was 58.2% (inactive). C=C(C=O)[C@@H]1CC[C@]2(COC(C)=O)CC[C@]3(C)C(CC[C@@H]4[C@@]5(C)CC[C@H](OC(C)=O)C(C)(C)[C@@H]5CC[C@]43C)[C@@H]12 (some centres undefined) was tested, and the growth was 50.3% (inactive). O=C(O)c1ccc(-n2cc(CNc3cc(F)c(F)c(F)c3)c(-c3ccc(F)cc3)n2)cc1 was tested, and the growth was 116% (inactive). COc1cc2nc(Cl)nc(Nc3cccc(C4=Nc5c(N)nc(N)nc5NC(c5ccc(Cl)cc5)C4)c3)c2cc1OC (centres undefined) was tested, and the growth was 124% (inactive). With CNC(=O)c1cc(N2CCc3cc(NC(=O)Nc4ccc(Cl)c(C(F)(F)F)c4)ccc32)ccn1 the growth was 86.6% (inactive). In the case of N=c1c2cc(-c3ccccc3)oc2ncn1/N=C/c1ccc(Br)cc1, the growth is reported as 101% (inactive). With NC(N)=Nc1ccc(Oc2cccc(NC(N)=Nc3ccc(Br)c(C(F)(F)F)c3)c2)cc1 the growth was 57% (inactive). CN(Cc1ccccc1)S(=O)(=O)/N=C1\NC(=O)NC1=C(Cl)Cl was tested, and the growth was 110% (inactive). COc1ccc(S(=O)(=O)NCCCNc2nccc(-c3[nH]c(-c4ccccc4)nc3-c3ccc(Cl)c(O)c3)n2)cc1 was tested, and the growth was 112% (inactive). In the case of O=C(CN1CCN(c2cc(=O)n(-c3ccccc3)c3ccccc23)CC1)Nc1nc(-c2ccc(Cl)cc2)cs1, the growth is reported as 71.4% (inactive). In the case of CC(=O)c1nnn(-c2c(C(=O)n3nc(C)cc3C)sc(=S)n2-c2ccccc2)c1C, the growth is reported as 108% (inactive). For O=C1[C@H]2Cc3c([nH]c4ccccc34)[C@@H](c3ccc(Br)cc3)N2C(=O)CN1C1CCN(CC2CCCCC2)CC1, the growth was 64.7% (inactive). In the case of NS(=O)(=O)c1ccc(Nc2nc(Nc3ccccc3)nc3nnc(SCC(=O)NC4CCCCC4)n23)cc1, the growth is reported as 105% (inactive). In the case of Cn1ccnc1C(=O)/C=C/C=C/c1ccc(C(=O)Nc2ccc(F)cc2)cc1, the growth is reported as 67.1% (inactive). O=C1[C@H]2Cc3c([nH]c4ccccc34)[C@@H](c3ccc(Cl)cc3)N2C(=O)CN1C1CCN(Cc2ccccc2)CC1 was tested, and the growth was 79.7% (inactive). In the case of NC(N)=Nc1ccc(Oc2cccc(Nc3ccc(Br)c(C(F)(F)F)c3)c2)cn1, the growth is reported as 32.2% (inactive). CCn1c2ccccc2c2cc(-n3nncc3-c3ccccc3)ccc21 was tested, and the growth was 42.4% (inactive). In the case of CN1CCN(Cc2ccc(NC(=O)c3cncc(C#Cc4cnc5ccc(OCC(C)(C)O)nn45)c3)cc2C(F)(F)F)CC1, the growth is reported as -13.3% (active). Cc1ccc(-n2c(/C=C3\C(=O)Nc4ccccc43)ccc2CO)cc1 was tested, and the growth was 86.8% (inactive). Cc1c(F)cc(C(N)=O)cc1NCC(=O)Nc1ccc([N+](=O)[O-])cc1 was tested, and the growth was 106% (inactive). For CCOC(=O)c1c(N)c(C#N)cn1-c1cc(OC)c(OC)c(OC)c1, the growth was 135% (inactive). In the case of O=c1[nH]c(Sc2sc3ccc(Cl)cc3c2CBr)nc(=S)[nH]1, the growth is reported as 18.4% (inactive). With CC(=O)c1ccc(Nc2nc(SCC(C)C)nc(-c3ccccc3)c2C#N)cc1 the growth was 79.7% (inactive). For CS(=O)(=O)c1ncc(-c2ccccc2)cn1, the growth was 108% (inactive). For CNC(=O)c1c(NC(=O)c2ccccc2C(F)(F)F)sc2c1CCC(=O)C2, the growth was 95.7% (inactive). For NC(N)=Nc1ccc(Nc2cccc(Oc3ccc(Cl)c(C(F)(F)F)c3)c2)cn1, the growth was 56.3% (inactive). CC(C)c1ccc(NCc2cn(-c3ccc(C(=O)O)cc3)nc2-c2cc(C(F)(F)F)cc(C(F)(F)F)c2)cc1 was tested, and the growth was 90.5% (inactive). In the case of COc1cc2nc(Cl)nc(Nc3cccc(C4=Nc5c(N)nc(N)nc5NC(c5ccccc5)C4)c3)c2cc1OC (centres undefined), the growth is reported as 121% (inactive). In the case of O=C(CCn1c[n+](CC(=O)c2ccc(F)cc2)c2ccccc21)Nc1cccc2cccnc12, the growth is reported as 88.2% (inactive). With COc1cc(-c2nc(-c3ccccc3)[nH]c2-c2ccnc(NCCCNS(=O)(=O)c3cccc(F)c3)n2)ccc1Cl the growth was 76.8% (inactive). For N#Cc1c(NC(=O)c2cccc(C(F)(F)F)c2F)sc2c1CCC(=O)C2, the growth was 5.3% (active). For COC[C@]12CCC(C)(C)C[C@H]1C1=CC[C@@H]3[C@@]4(C)CCCNC(C)(C)[C@@H]4CC[C@@]3(C)[C@]1(C)CC2, the growth was 75.9% (inactive).
